According to PubChem BioAssay AID999 (SRMLSC, 2007):
Values without a mark were called inactive. Active and inactive are the calls of the source.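 The calls were made as follows: active = viability at or below 21.59%, 3 SD under the median of tested compounds; inactive = the rest.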

Test: viability loss in PTEN-deleted cells – cell-based, validation, diverse DP compound set (AID 999);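 also: 100% = median luminescence of untreated cell control wells and 0% = no signal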
Settings: HCT116 PTEN-null viability, CellTiter-Glo, 60 h; at 10 µM; active compounds read low

Row | Structure (SMILES) | viability
1 | C[C@@]12C=Cc3occc3C1CC[C@@]13C[C@@H](CCC12)[C@@](O)(CO)C3 (stereo not given in full) | 93.5%
2 | NC(=O)c1cccc(N)c1 | 94.5%
3 | CN1CCN(C2Cc3ccccc3Sc3ccc(S)cc32)CC1 (stereo not given) | 50.3%
4 | Nc1ccn([C@H]2CC[C@@H](CO)O2)c(=O)n1 | 93.9%
5 | O=C(c1ccccc1)c1ccccc1 | 100%
6 | CCCCCCCCCCCCCCCC(=O)OCC(O)C1OC(=O)C(O)=C1O (stereo not given) | 101%
7 | O=C(O)c1ccccc1O | 98.7%
8 | CC(=O)N[C@H]1C(O[C@@H]2O[C@H](C[C@@H](O)[C@H]3O[C@@H](N4CCC(=O)NC4=O)[C@H](O)[C@@H]3O)[C@H](O)[C@H](O)[C@H]2NC(=O)/C=C/CCCCCCCCCCC(C)C)OC(CO)[C@@H](O)[C@@H]1O (stereo not given in full) | 52.8%
9 | O=C1CCC(N2C(=O)c3ccccc3C2=O)C(=O)N1 (stereo not given) | 96.8%
10 | NCCNS(=O)(=O)c1cccc2c(Cl)cccc12 | 94.3%
11 | C=CC1(C)CC(=O)C2(O)C(C)(O1)C(OC(C)=O)C(O)C1C(C)(C)CCC(O)C12C (stereo not given) | 85.5%
12 | COc1ccc2c3c1O[C@H]1C[C@@H](O)C=C[C@@]31CCN(C)C2 | 91.7%
13 | O=c1c(O)c(-c2ccc(O)c(O)c2)oc2cc(O)cc(O)c12 | 72.4%
14 | CCC(C)C(O)C(C)C(=O)C(C)/C=C(\C)CC(C)C1OC(=O)C1CC (stereo not given) | 97.1%
15 | C[C@@H]1CC[C@]2(C(=O)O)CC[C@]3(C)C(=CCC4[C@@]5(C)C[C@@H](O)[C@H](O)[C@@](C)(CO)C5CC[C@]43C)C2[C@H]1C (stereo not given in full) | 94.3%
16 | CC1COC2=C1C(=O)C(=O)c1c2ccc2c1CCCC2(C)C (stereo not given) | 17.8% (active)
17 | C[C@@H]1C[C@@H]([C@@H](C)CC2CC(=O)NC(=O)C2)C(=O)[C@@H](C)C1 | 30.2%
18 | O=C(c1ccc(F)cc1)C1CCN(CCn2c(=O)[nH]c3ccccc3c2=O)CC1 | 94.8%
19 | COc1ccc(/C=C/c2cc(OC)cc(=O)o2)cc1 | 85.2%
20 | COc1c(C)c2c(c(O)c1C/C=C(\C)CCC(=O)O)C(=O)OC2 | 40.1%
21 | C=C1CC[C@H](O)C/C1=C/C=C1\CCC[C@]2(C)[C@@H]([C@H](C)CCCC(C)C)CC[C@@H]12 | 92.4%
22 | OCCN(CCO)c1nc(N2CCCCC2)c2nc(N(CCO)CCO)nc(N3CCCCC3)c2n1 | 96.3%
23 | C[C@@H]1CC2C3CCC4=CC(=O)C=CC4(C)[C@@]3(F)[C@@H](O)CC2(C)[C@@]1(O)C(=O)CO (stereo not given in full) | 105%
24 | CO/N=C(\C(=O)N[C@@H]1C(=O)N2C(C(=O)O)=C(COC(C)=O)CS[C@H]12)c1csc(N)n1 | 89.4%
25 | CC[C@@]1([C@@H]2O[C@@H]([C@H]3O[C@@](O)(CO)[C@H](C)C[C@@H]3C)C[C@@H]2C)CC[C@H]([C@]2(C)CC[C@]3(C[C@H](O)[C@@H](C)[C@@H]([C@@H](C)[C@@H](OC)C(C)C(=O)O)O3)O2)O1 (stereo not given in full) | 63.5%
26 | C/C=C1/C2C=C(C)CC1(N)c1ccc(=O)[nH]c1C2 (stereo not given) | 93.8%
27 | O=C(c1ccc(OCCN2CCCCC2)cc1)c1c(-c2ccc(O)cc2)sc2cc(O)ccc12 | 61.1%
28 | C=C1C(=O)[C@]23[C@H](O)[C@H]1CC[C@H]2[C@@]12COC3(O)[C@H](O)[C@@H]1C(C)(C)CC[C@@H]2O | 76.4%
29 | COC(=O)c1cc2c(s1)-c1ccccc1OC2 | 97.4%
30 | Cn1cnc2c(NCc3ccccc3)nc(NCCO)nc21 | 90.6%
